Results from the supplement of paper PMC7858590.

test system: human monocyte-derived macrophages (polarized); assay: cell shape (eccentricity) Z-score vs DMSO control; higher = more elongated, M2-like morphology; settings: 5 µM; 24 h; macrophage state: M1-polarized (IFNg + TNFa), cytokines present during treatment
Description: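 Primary-screen hits were rescreened on polarized hMDMs with the differentiating cytokines (IL-4 + IL-13 or IFNg + TNFa) kept in the medium during treatment with compound at 5 uM for 24 h. The eccentricity Z-score vs DMSO wells is averaged over experiments.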

| SMILES | cell shape (Z-score) |
| --- | --- |
| COc1ccc2c3c([nH]c2c1)[C@H](CC(C)C)N1C(=O)[C@H](CCC(=O)OC(C)(C)C)NC(=O)[C@@H]1C3 | 6.14 |
| CC(C)[C@]12O[C@H]1[C@@H]1O[C@]13[C@]1(O[C@H]1C[C@H]1C4=C(CC[C@@]13C)C(=O)OC4)[C@@H]2O | 5.54 |
| CN1[C@@H]2CC[C@H]1C[C@@H](OC(c1ccccc1)c1ccccc1N)C2 (stereo partly drawn) | -3.5 |
| CCC(=O)CCCCC[C@@H]1NC(=O)[C@H]2CCCCN2C(=O)[C@H]([C@@H](C)CC)NC(=O)[C@H](Cc2cn(OC)c3ccccc23)NC1=O | 4.88 |
| COc1cc2c(c(OC)c1OC)-c1ccc(OC)c(=O)cc1[C@@H](NC(C)=O)CC2 | 3.12 |

same assay, conditions: 5 µM; 24 h; macrophage state: M2-polarized (IL-4 + IL-13), cytokines present during treatment

| SMILES | cell shape (Z-score) |
| --- | --- |
| C(=C\c1ccccc1)/CN1CCN(CCOC(c2ccccc2)c2ccccc2)CC1 | 3.27 |
| Cc1c(C(=O)c2cccc3ccccc23)c2cccc3c2n1[C@H](CN1CCOCC1)CO3 | -6.47 |
| CC(C)=CCC[C@]1(C)C=Cc2c(O)c3c(c(CC=C(C)C)c2O1)O[C@]12C(=C[C@@H]4C[C@H]1C(C)(C)O[C@@]2(C/C=C(/C)C(=O)O)C4=O)C3=O | -10 |
